The values below come from PubChem BioAssay (NCI).

Several values for one entry are separate records, joined by “and”; a condition that tells them apart may be missing. Equal values may be shown once. The panel holds about 83,000 compounds, 20% with a hit somewhere; the sample as a whole holds those more often.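 A percent growth of 40 corresponds to 60% growth inhibition; 0 means no net growth; -100 means all cells died. Active threshold: below 10.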 A number with no mark means an inactive call. Activity calls are given as the source filed them.

Test systems include NCI-H23 lung; NCI-H226 lung; HOP-62 NSCLC; NCI-H460 lung; NCI-H522 lung; A549/ATCC NSCLC; 786-0 renal; COLO 205 colon; DU-145 prostate; K-562 leukemia; MALME-3M melanoma; MDA-MB-231 breast; RXF 393 renal; SF-268 CNS; SF-295 CNS; SF-539 CNS; UACC-257 melanoma; M14 melanoma; HOP-92 NSCLC.
Common to all, as to assay: NCI-60 one-dose screen, 48 h (100 = growth as untreated, 0 = no growth, -100 = all killed)
What all share (conditions): 10 µM unless noted

As for `C(#CCN1CCOCC1)CCCN1CCOCC1`, the growth in the experiment with NCI-H23 lung is 109% and 105%; in the experiment on NCI-H226 lung, 100% and 115%; in the experiment on HOP-62 NSCLC, 93.5% and 99.9%; in the experiment with NCI-H460 lung, 114% and 111%; in the experiment on NCI-H522 lung it was 105% and 95.4%; with A549/ATCC NSCLC, 105% and 100%. Besides, the growth in the experiment with 786-0 renal is 110% and 100%; in the experiment with COLO 205 colon, 105% and 104%; in the experiment on DU-145 prostate, 109% and 117%; in the experiment on K-562 leukemia it was 114% and 113%; in the experiment with MALME-3M melanoma, 117% and 88.9%; with MDA-MB-231 breast, 96.7% and 106%. The growth is 110% and 119% in the experiment with RXF 393 renal; 105% and 104% in the experiment on SF-268 CNS; 113% and 106% with SF-295 CNS; 104% and 91.7% in the experiment on SF-539 CNS; 97.5% and 101% in the experiment with UACC-257 melanoma; 105% and 98% in the experiment on M14 melanoma.

Consider `CC1=CC(=O)c2cccc(NC3=NCCO3)c21`, for which the growth with NCI-H23 lung was 100%; in the experiment on NCI-H226 lung, 94.2%; in the experiment with HOP-62 NSCLC it was 84.9%; in the experiment with NCI-H460 lung, 107%; in the experiment with HOP-92 NSCLC it was 77.6%; in the experiment with NCI-H522 lung, 87.8%. Moreover, the growth in the experiment on A549/ATCC NSCLC was 92.3%; in the experiment with 786-0 renal, 91.9%; with COLO 205 colon it was 102%; with DU-145 prostate, 108%; with K-562 leukemia, 82.4%; in the experiment on MALME-3M melanoma it was 93.4%. Moreover, the growth was 102% in the experiment with MDA-MB-231 breast; 117% with RXF 393 renal; 100% with SF-268 CNS; 95.1% with SF-295 CNS; 95.7% in the experiment with SF-539 CNS; 94.2% in the experiment on UACC-257 melanoma. The growth in the experiment with M14 melanoma was 97.1%.

As for `CCN(CC)CCNC(=O)c1ccc(NCN2C(=O)NC(c3ccccc3)(c3ccccc3)C2=O)cc1`, the growth with NCI-H23 lung was 97.1% and 103%; with NCI-H226 lung, 95.6% and 100%; in the experiment with HOP-62 NSCLC it was 116% and 99.7%; with NCI-H460 lung, 101% and 114%; with HOP-92 NSCLC, 86.2% and 105%; with NCI-H522 lung it was 108% and 106%. Further, the growth is 95.3% and 107% in the experiment on A549/ATCC NSCLC; 101% and 115% in the experiment with 786-0 renal; 124% and 103% with COLO 205 colon; 108% and 122% with DU-145 prostate; 110% and 108% in the experiment with K-562 leukemia; 96.1% in the experiment on MALME-3M melanoma. Also, the growth is 114% and 103% in the experiment on MDA-MB-231 breast; 106% and 118% in the experiment with RXF 393 renal; 102% and 101% in the experiment with SF-268 CNS; 94.1% in the experiment on SF-295 CNS; 104% with SF-539 CNS; 100% and 106% with UACC-257 melanoma. For the same compound, the growth in the experiment on M14 melanoma was 105% and 96.3%.

With `CC(NC(=O)CCl)c1ccccc1` (stereo not drawn), the growth was 99.9% in the experiment with NCI-H23 lung; 96.3% with NCI-H226 lung; 107% with HOP-62 NSCLC; 99.7% with NCI-H460 lung; 89% with HOP-92 NSCLC; 98% in the experiment on NCI-H522 lung. In addition, the growth with A549/ATCC NSCLC was 104%; with 786-0 renal, 104%; in the experiment on COLO 205 colon it was 104%; in the experiment on DU-145 prostate, 103%; in the experiment with K-562 leukemia it was 109%; in the experiment with MALME-3M melanoma it was 99.4%. The growth in the experiment with MDA-MB-231 breast was 111%; with RXF 393 renal, 98.7%; in the experiment on SF-268 CNS, 98.3%; in the experiment on SF-295 CNS, 102%; with SF-539 CNS it was 104%; in the experiment with UACC-257 melanoma, 100%. Besides, in the experiment with M14 melanoma, the growth is 93.8%.

On to `O=[N+]([O-])c1cccc(N=Cc2ccccc2)c1`, for which the growth in the experiment on NCI-H23 lung was 111%; in the experiment on NCI-H226 lung, 99.9%; in the experiment with HOP-62 NSCLC it was 105%; in the experiment on NCI-H460 lung it was 119%; in the experiment with HOP-92 NSCLC it was 95.7%; in the experiment on NCI-H522 lung, 88.2%. Besides, the growth was 99.8% in the experiment on A549/ATCC NSCLC; 105% in the experiment on 786-0 renal; 118% in the experiment with COLO 205 colon; 117% in the experiment with DU-145 prostate; 95.8% with K-562 leukemia; 119% in the experiment with MALME-3M melanoma. Also, the growth in the experiment on MDA-MB-231 breast is 106%; in the experiment with RXF 393 renal, 105%; with SF-268 CNS, 105%; with SF-295 CNS, 96.5%; with SF-539 CNS, 99.5%; in the experiment with UACC-257 melanoma it was 102%. In addition, the growth in the experiment with M14 melanoma is 106%.

Turning to `O=C1C2=C(Nc3cc(Cl)ccc3N2)OC1c1c[nH]c2ccc(COc3ccccc3)cc12` (stereo not drawn), the growth in the experiment with NCI-H23 lung is 59.3%; in the experiment with NCI-H226 lung, 2.7% (active); with HOP-62 NSCLC, -14.7% (active); in the experiment on NCI-H460 lung it was 59.7%; with HOP-92 NSCLC it was 42.3%; in the experiment on NCI-H522 lung it was 54.8%. For the same compound, the growth was 74.2% with A549/ATCC NSCLC; 38.8% with 786-0 renal; 111% in the experiment with COLO 205 colon; 73.7% in the experiment with DU-145 prostate; 79.7% in the experiment with K-562 leukemia; 74% with MALME-3M melanoma. The growth is 59.5% in the experiment with MDA-MB-231 breast; 43.9% in the experiment on RXF 393 renal; 30.4% in the experiment with SF-268 CNS; 33.5% in the experiment with SF-295 CNS; 53.8% in the experiment on SF-539 CNS; 80.3% in the experiment on UACC-257 melanoma. The growth with M14 melanoma is 94.2%.
